# Laboratory results as given in the supplement of paper PMC8728848.
# This is one part of a sample in which the strongest signals are shown more often than they occur.
# B1: Langerin K299A/K313A (Homo sapiens), Q9UJ71 (protein)
# chain: STLNAQIPELKSDLEKASALNTKIRALQGSLENMSKLLKRQNDILQVVSQGWKYFKGNFYYFSLIPKTWYSAEQFCVSRNSHLTSVTSESEQEFLYKTAGGLIYWIGLTKAGMEGDWSWVDDTPFNKVQSARFWIPGEPNNAGNNEHCGNIAAPSLQAWNDAPCDATFLFICKRPYVPSEP
# What was measured:
# Test in all cases: glycan array binding signal (z-score within array); higher = stronger binding
# Conditions in all cases: glycan notation: IUPAC condensed, linker removed
# [1] = target: Fuc(a1-2)Gal(b1-3)GlcNAc(b1-3)[Neu5Ac(a2-6)Gal(b1-4)GlcNAc(b1-6)]Gal(b1-4)Glc
# How it was run: (§1)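 The binding signal is a Z-score computed within each array. Data were drawn from 3228 arrays in the Consortium for Functional Glycomics database, restricted to those with a known protein sequence. Scores were averaged over arrays of the same protein sequence at different concentrations or buffers, and over linkers, and negative values can be taken as non-binding.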
# [2] = target: Fuc(a1-2)Gal(b1-4)GlcNAc(b1-2)Man
# How it was run: as §1
# [3] = target: Fuc(a1-2)Gal(b1-4)GlcNAc(b1-2)[Fuc(a1-2)Gal(b1-4)GlcNAc(b1-4)]Man(a1-3)[Fuc(a1-2)Gal(b1-4)GlcNAc(b1-2)Man(a1-6)]Man(b1-4)GlcNAc(b1-4)GlcNAc
# How it was run: as §1
# [4] = target: Fuc(a1-2)Gal(b1-4)GlcNAc(b1-3)Gal(b1-4)GlcNAc(b1-3)Gal(b1-4)GlcNAc
# How it was run: as §1
# [5] = target: Fuc(a1-2)[Gal(a1-3)]Gal(b1-3)GalNAc(b1-3)Gal(a1-4)Gal(b1-4)Glc
# How it was run: as §1
# [6] = target: Fuc(a1-3)[Gal(b1-4)]Glc6S
# How it was run: as §1
# [7] = target: Fuc(a1-3)[Gal(b1-4)]GlcNAc(b1-2)Man(a1-3)[Fuc(a1-3)[Gal(b1-4)]GlcNAc(b1-2)Man(a1-6)]Man(b1-4)GlcNAc(b1-4)GlcNAc
# How it was run: as §1
# [8] = target: Fuc(a1-3)[Gal(b1-4)]GlcNAc(b1-3)Gal(b1-3)[Fuc(a1-4)]GlcNAc
# How it was run: as §1
# [9] = target: Fuc(a1-3)[Gal(b1-4)]GlcNAc(b1-3)Gal(b1-4)[Fuc(a1-3)]GlcNAc
# How it was run: as §1
# [10] = target: Fuc(a1-3)[Gal(b1-4)]GlcNAc(b1-3)GalNAc
# How it was run: as §1
# Gal(a1-3)Gal = target: Gal(a1-3)Gal
# How it was run: as §1
# [11] = target: Gal(a1-3)Gal(b1-3)GlcNAc(b1-2)Man(a1-3)[Gal(a1-3)Gal(b1-3)GlcNAc(b1-2)Man(a1-6)]Man(b1-4)GlcNAc(b1-4)GlcNAc
# How it was run: as §1
# [12] = target: Gal(a1-3)Gal(b1-4)[Fuc(a1-3)]GlcNAc(b1-2)Man(a1-3)[Gal(a1-3)Gal(b1-4)[Fuc(a1-3)]GlcNAc(b1-2)Man(a1-6)]Man(b1-4)GlcNAc(b1-4)GlcNAc
# How it was run: as §1
# Gal(a1-4)Gal(b1-4)GlcNAc = target: Gal(a1-4)Gal(b1-4)GlcNAc
# How it was run: as §1
# [13] = target: Gal(b1-3)GalNAc(b1-3)Gal(a1-4)Gal(b1-4)Glc
# How it was run: as §1
# [14] = target: Gal(b1-3)GlcNAc(a1-3)Gal(b1-4)GlcNAc
# How it was run: as §1
# [15] = target: Gal(b1-3)GlcNAc(b1-3)GalNAc
# How it was run: as §1
# [16] = target: Gal(b1-3)[Fuc(a1-4)]GlcNAc(b1-2)Man(a1-3)[Gal(b1-3)[Fuc(a1-4)]GlcNAc(b1-2)Man(a1-6)]Man(b1-4)GlcNAc(b1-4)[Fuc(a1-6)]GlcNAc
# How it was run: as §1
# [17] = target: Gal(b1-3)[Neu5Ac(a2-6)]GalNAc
# How it was run: as §1
# [18] = target: Gal(b1-4)GlcNAc(b1-2)[Gal(b1-4)GlcNAc(b1-4)]Man(a1-3)[GlcNAc(b1-4)][Gal(b1-4)GlcNAc(b1-2)Man(a1-6)]Man(b1-4)GlcNAc(b1-4)GlcNAc
# How it was run: as §1
# [19] = target: Gal(b1-4)GlcNAc(b1-3)Gal(b1-4)Glc
# How it was run: as §1
# [20] = target: Gal(b1-4)GlcNAc(b1-3)Gal(b1-4)GlcNAc(b1-2)Man(a1-3)[Gal(b1-4)GlcNAc(b1-3)Gal(b1-4)GlcNAc(b1-2)Man(a1-6)]Man(b1-4)GlcNAc(b1-4)GlcNAc
# How it was run: as §1
# [21] = target: Gal(b1-4)GlcNAc(b1-3)Gal(b1-4)GlcNAc(b1-3)Gal(b1-4)GlcNAc(b1-3)Gal(b1-4)GlcNAc(b1-2)Man(a1-3)[Gal(b1-4)GlcNAc(b1-3)Gal(b1-4)GlcNAc(b1-3)Gal(b1-4)GlcNAc(b1-3)Gal(b1-4)GlcNAc(b1-2)Man(a1-6)]Man(b1-4)GlcNAc(b1-4)[Fuc(a1-6)]GlcNAc
# How it was run: as §1
# [22] = target: Gal(b1-4)GlcNAc(b1-3)Gal(b1-4)GlcNAc(b1-3)Gal(b1-4)GlcNAc(b1-3)Gal(b1-4)GlcNAc(b1-2)[Gal(b1-4)GlcNAc(b1-3)Gal(b1-4)GlcNAc(b1-3)Gal(b1-4)GlcNAc(b1-3)Gal(b1-4)GlcNAc(b1-6)]Man(a1-6)[Gal(b1-4)GlcNAc(b1-3)Gal(b1-4)GlcNAc(b1-3)Gal(b1-4)GlcNAc(b1-3)Gal(b1-4)GlcNAc(b1-2)Man(a1-3)]Man(b1-4)GlcNAc(b1-4)[Fuc(a1-6)]GlcNAc
# How it was run: as §1
# Gal3S(b1-4)Glc6S = target: Gal3S(b1-4)Glc6S
# How it was run: as §1
# [23] = target: Gal3S(b1-4)[Fuc(a1-3)]Glc6S
# How it was run: as §1
# Gal6S(b1-3)GlcNAc = target: Gal6S(b1-3)GlcNAc
# How it was run: as §1
binder,measurement,setting,value
B1,glycan array binding signal (z-score),[1],0.388
same,glycan array binding signal (z-score),[2],-0.127
same,glycan array binding signal (z-score),[3],2.71
same,glycan array binding signal (z-score),[4],0.332
same,glycan array binding signal (z-score),[5],-0.015
same,glycan array binding signal (z-score),[6],3.28
same,glycan array binding signal (z-score),[7],0.222
same,glycan array binding signal (z-score),[8],0.313
same,glycan array binding signal (z-score),[9],0.842
same,glycan array binding signal (z-score),[10],-0.202
same,glycan array binding signal (z-score),Gal(a1-3)Gal,-0.327
same,glycan array binding signal (z-score),[11],1.22
same,glycan array binding signal (z-score),[12],0.892
same,glycan array binding signal (z-score),Gal(a1-4)Gal(b1-4)GlcNAc,-0.009
same,glycan array binding signal (z-score),[13],-0.916
same,glycan array binding signal (z-score),[14],-0.826
same,glycan array binding signal (z-score),[15],0
same,glycan array binding signal (z-score),[16],1.85
same,glycan array binding signal (z-score),[17],0.445
same,glycan array binding signal (z-score),[18],-0.95
same,glycan array binding signal (z-score),[19],-0.709
same,glycan array binding signal (z-score),[20],3.14
same,glycan array binding signal (z-score),[21],3.97
same,glycan array binding signal (z-score),[22],3.09
same,glycan array binding signal (z-score),Gal3S(b1-4)Glc6S,-0.193
same,glycan array binding signal (z-score),[23],5.35
same,glycan array binding signal (z-score),Gal6S(b1-3)GlcNAc,-0.241
